Results as given in PubChem BioAssay (Tox21).
Results filed as inconclusive are left out. The source made the active and inactive calls. Calls come from the whole dose curve; as a rule, active = well fitted curve in the direction sought with a large enough effect in the repeat runs; inconclusive = weak or mixed curves; inactive = no such curve, though single readings can be large; an effect the other way counts as inactive or inconclusive.

Legend:
[1] = qHTS RealTime-Glo MT Cell Viability Assay in HepG2 cells - 40 hour (AID 1224870); note: nearly all actives have a fitted effect of over 50% in size
In short: (§1)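 Real-time viability: cells seeded at 600 per well together with NanoLuc and cell-permeant prosubstrate, compounds added after 5 h incubation. Luminescence tracked at 0, 8, 16, 24, 32 and 40 h of exposure.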

[2] = A CellTox Green Cytotoxicity Assay to monitor cytotoxicity in HEK293 cells - 40 hour (AID 1224871); note: nearly all actives have a fitted effect of over 45% in size
In short: (§2)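 HEK293 cells premixed with CellTox Green dye were seeded at 600 cells/well and left 5 h at 37 C/5% CO2 before pin transfer of 23 nL compound in DMSO. Fluorescence from dye bound to dead-cell DNA was read during 40 h treatment.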

[3] = qHTS RealTime-Glo MT Cell Viability Assay in HEK293 cells - 16 hour (AID 1224872); note: top concentration of the series differs between compounds; nearly all actives have a fitted effect of over 50% in size
In short: (§3)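 Luminescence generated by NanoLuc from substrate produced by living HEK293 cells served as the viability signal. Each value reflects the reading at its stated time point during continuous 40 h compound exposure at 37 C.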

[4] = qHTS RealTime-Glo MT Cell Viability Assay in HepG2 cells - 8 hour (AID 1224873); note: nearly all actives have a fitted effect of over 55% in size
In short: as §1

[5] = qHTS RealTime-Glo MT Cell Viability Assay in HEK293 cells - 40 hour (AID 1224874); conditions: RealTime-Glo luminescence; max response: active compounds read low; note: nearly all actives have a fitted effect of over 50% in size
In short: (§4)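 HEK293 cells mixed with RealTime-Glo reagents (NanoLuc plus cell-permeant prosubstrate) at 600 cells/well, preincubated 5 h at 37 C/5% CO2, then given 23 nL compound in DMSO. Nonlytic luminescence from viable cells was read at 0, 8, 16, 24, 32 and 40 h.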

[6] = A CellTox Green Cytotoxicity Assay to monitor cytotoxicity in HepG2 cells - 16 hour (AID 1224876); note: nearly all actives have a fitted effect of over 45% in size
In short: (§5)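 HepG2 cells were seeded together with the CellTox Green dye at 600 cells/well, left 5 h at 37 C/5% CO2, then given compounds in DMSO. Fluorescence from dye bound to dead-cell DNA was read repeatedly over 40 h of treatment at 37 C.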

[7] = qHTS RealTime-Glo MT Cell Viability Assay in HepG2 cells - 32 hour (AID 1224877); note: nearly all actives have a fitted effect of over 55% in size
In short: (§6)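 Tox21 10K library screened in qHTS format on HepG2 cells carrying RealTime-Glo reagents. Compounds were added after a 5 h preincubation, and the luminescent signal from continuous culture was measured repeatedly during 40 h treatment.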

[8] = A CellTox Green Cytotoxicity Assay to monitor cytotoxicity in HepG2 cells - 24 hour (AID 1224878); note: nearly all actives have a fitted effect of over 45% in size
In short: as §5

[9] = A CellTox Green Cytotoxicity Assay to monitor cytotoxicity in HepG2 cells - 40 hour (AID 1224879); note: nearly all actives have a fitted effect of over 40% in size
In short: as §5

[10] = qHTS RealTime-Glo MT Cell Viability Assay in HEK293 cells - 0 hour (AID 1224880); note: top concentration of the series differs between compounds; nearly all actives have a fitted effect of over 45% in size
In short: as §4

[11] = A CellTox Green Cytotoxicity Assay to monitor cytotoxicity in HEK293 cells - 32 hour (AID 1224881); note: nearly all actives have a fitted effect of over 40% in size
In short: as §2

[12] = A CellTox Green Cytotoxicity Assay to monitor cytotoxicity in HepG2 cells - 0 hour (AID 1224882); note: nearly all actives have a fitted effect of over 35% in size
In short: as §5

[13] = A CellTox Green Cytotoxicity Assay to monitor cytotoxicity in HepG2 cells - 32 hour (AID 1224883); note: nearly all actives have a fitted effect of over 50% in size
In short: as §5

[14] = A CellTox Green Cytotoxicity Assay to monitor cytotoxicity in HEK293 cells - 8 hour (AID 1224884); note: nearly all actives have a fitted effect of over 35% in size
In short: as §2

[15] = qHTS RealTime-Glo MT Cell Viability Assay in HepG2 cells - 16 hour (AID 1224885); note: nearly all actives have a fitted effect of over 50% in size
In short: as §6

[16] = qHTS RealTime-Glo MT Cell Viability Assay in HEK293 cells - 24 hour (AID 1224886)
In short: as §3

[17] = qHTS RealTime-Glo MT Cell Viability Assay in HEK293 cells - 8 hour (AID 1224887)
In short: as §4

[18] = A CellTox Green Cytotoxicity Assay to monitor cytotoxicity in HEK293 cells - 16 hour (AID 1224888); note: nearly all actives have a fitted effect of over 35% in size
In short: as §2

[19] = qHTS RealTime-Glo MT Cell Viability Assay in HepG2 cells - 0 hour (AID 1224889); note: nearly all actives have a fitted effect of over 50% in size
In short: as §6

[20] = A CellTox Green Cytotoxicity Assay to monitor cytotoxicity in HEK293 cells - 24 hour (AID 1224875)
In short: as §2
% is set by controls: 0 for no effect and ±100 for the full control effect.

CC/C=C\CC/C=C/CO
inactive: Potency [1] | Potency [2] | Potency [3] | Potency [4] | max response [5] 6.89% | Potency [6] | Potency [7] | Potency [8] | Potency [9] | Potency [10] | Potency [11] | Potency [12] | Potency [13] | Potency [14] | Potency [15] | Potency [16] | Potency [17] | Potency [18] | Potency [19]

CCCCC(CC)COC(=O)c1ccccc1O (stereo unspecified)
inactive: Potency [1] | Potency [2] | Potency [3] | Potency [4] | max response [5] 0.0024% | Potency [6] | Potency [7] | Potency [8] | Potency [9] | Potency [10] | Potency [13] | Potency [14] | Potency [16] | Potency [17] | Potency [18] | Potency [19]

CCOc1ccc(C(=O)OCCN(CC)CC)cc1
inactive: Potency [1] | Potency [2] | Potency [3] | Potency [4] | max response [5] 4.37% | Potency [6] | Potency [7] | Potency [9] | Potency [10] | Potency [12] | Potency [13] | Potency [14] | Potency [15] | Potency [16] | Potency [17] | Potency [18] | Potency [19]

NCCc1cnc[nH]1
inactive: Potency [1] | Potency [2] | Potency [3] | Potency [4] | max response [5] -0.307% | Potency [6] | Potency [7] | Potency [8] | Potency [9] | Potency [10] | Potency [11] | Potency [12] | Potency [13] | Potency [14] | Potency [15] | Potency [16] | Potency [17] | Potency [18] | Potency [19]

CN1CCC(=C2c3ccccc3CC(=O)c3sccc32)CC1
inactive: Potency [1] | Potency [2] | Potency [3] | Potency [4] | max response [5] -28.2% | Potency [20] | Potency [6] | Potency [8] | Potency [9] | Potency [10] | Potency [12] | Potency [13] | Potency [14] | Potency [15] | Potency [16] | Potency [17] | Potency [18] | Potency [19]

CCC(=O)OC(C)c1ccccc1 (stereo unspecified)
inactive: Potency [1] | Potency [2] | Potency [3] | Potency [4] | max response [5] -2.17% | Potency [6] | Potency [7] | Potency [9] | Potency [10] | Potency [12] | Potency [13] | Potency [14] | Potency [15] | Potency [16] | Potency [17] | Potency [19]

COCCCOCCCOC
inactive: Potency [1] | Potency [2] | Potency [3] | Potency [4] | max response [5] 6.62% | Potency [20] | Potency [6] | Potency [10] | Potency [11] | Potency [12] | Potency [14] | Potency [15] | Potency [16] | Potency [17] | Potency [18] | Potency [19]

Cc1ccc(C#N)cc1
inactive: Potency [1] | Potency [2] | Potency [3] | Potency [4] | max response [5] 6.96% | Potency [20] | Potency [6] | Potency [9] | Potency [10] | Potency [12] | Potency [13] | Potency [14] | Potency [15] | Potency [16] | Potency [17] | Potency [18] | Potency [19]

CC(NC(CCc1ccccc1)C(=O)O)C(=O)N1C(=O)N(C)CC1C(=O)O (stereo unspecified)
inactive: Potency [1] | Potency [2] | Potency [3] | Potency [4] | max response [5] -1.88% | Potency [20] | Potency [6] | Potency [8] | Potency [9] | Potency [10] | Potency [11] | Potency [12] | Potency [13] | Potency [14] | Potency [15] | Potency [17] | Potency [18] | Potency [19]

CC(=O)N(CC(O)CO)c1c(I)c(C(=O)NCCO)c(I)c(C(=O)NCC(O)CO)c1I (stereo unspecified)
inactive: Potency [1] | Potency [2] | Potency [3] | Potency [4] | max response [5] 9.14% | Potency [6] | Potency [7] | Potency [8] | Potency [9] | Potency [10] | Potency [11] | Potency [12] | Potency [13] | Potency [14] | Potency [15] | Potency [17] | Potency [18] | Potency [19]

O=c1cc(CO)occ1O
inactive: Potency [1] | Potency [2] | Potency [3] | Potency [4] | max response [5] 3.18% | Potency [20] | Potency [6] | Potency [8] | Potency [9] | Potency [10] | Potency [11] | Potency [12] | Potency [13] | Potency [14] | Potency [15] | Potency [16] | Potency [17] | Potency [18] | Potency [19]

CCn1nc(C(=O)O)c(=O)c2cc3c(cc21)OCO3
inactive: Potency [1] | Potency [2] | Potency [3] | Potency [4] | max response [5] 4.37% | Potency [6] | Potency [7] | Potency [8] | Potency [9] | Potency [10] | Potency [12] | Potency [13] | Potency [14] | Potency [15] | Potency [16] | Potency [17] | Potency [18] | Potency [19]

CCn1ccnc1CC1COc2ccccc2O1 (stereo unspecified)
inactive: Potency [1] | Potency [2] | Potency [3] | Potency [4] | max response [5] -26.6% | Potency [20] | Potency [6] | Potency [8] | Potency [9] | Potency [10] | Potency [11] | Potency [12] | Potency [13] | Potency [14] | Potency [15] | Potency [16] | Potency [17] | Potency [18] | Potency [19]

CC(C[N+](C)(C)C)OC(N)=O (stereo unspecified)
inactive: Potency [1] | Potency [2] | Potency [3] | Potency [4] | max response [5] 4.17% | Potency [20] | Potency [6] | Potency [8] | Potency [9] | Potency [10] | Potency [12] | Potency [13] | Potency [14] | Potency [15] | Potency [16] | Potency [17] | Potency [18] | Potency [19]

CC(=O)OCC(CCn1cnc2cnc(N)nc21)COC(C)=O
inactive: Potency [1] | Potency [2] | Potency [3] | Potency [4] | max response [5] -0.0813% | Potency [6] | Potency [7] | Potency [8] | Potency [9] | Potency [10] | Potency [11] | Potency [12] | Potency [13] | Potency [14] | Potency [16] | Potency [17] | Potency [18] | Potency [19]
